Sampled rows, rich in hits. Any-hit rate of the full collection: about 2.7%.
RXFP1 antag = RXFP1 (human) relaxin receptor antagonism. AID 1259400. HEK293-RXFP1, relaxin-stimulated cAMP HTRF, 30 min; hits give low values. activity change, negative = inhibition, % at 57.5 µM. 350,000 compounds, 0.59% hits;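 active means activity change of -60% or lower, but not beyond a set lower limit; inconclusive means change between -60% and -40%, or beyond the set limit; inactive means change above -40%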; further: on the % scale 0 is the no-effect control and ±100 the full control effect
Target sequence (Q9HBX9 whole entry, looked up): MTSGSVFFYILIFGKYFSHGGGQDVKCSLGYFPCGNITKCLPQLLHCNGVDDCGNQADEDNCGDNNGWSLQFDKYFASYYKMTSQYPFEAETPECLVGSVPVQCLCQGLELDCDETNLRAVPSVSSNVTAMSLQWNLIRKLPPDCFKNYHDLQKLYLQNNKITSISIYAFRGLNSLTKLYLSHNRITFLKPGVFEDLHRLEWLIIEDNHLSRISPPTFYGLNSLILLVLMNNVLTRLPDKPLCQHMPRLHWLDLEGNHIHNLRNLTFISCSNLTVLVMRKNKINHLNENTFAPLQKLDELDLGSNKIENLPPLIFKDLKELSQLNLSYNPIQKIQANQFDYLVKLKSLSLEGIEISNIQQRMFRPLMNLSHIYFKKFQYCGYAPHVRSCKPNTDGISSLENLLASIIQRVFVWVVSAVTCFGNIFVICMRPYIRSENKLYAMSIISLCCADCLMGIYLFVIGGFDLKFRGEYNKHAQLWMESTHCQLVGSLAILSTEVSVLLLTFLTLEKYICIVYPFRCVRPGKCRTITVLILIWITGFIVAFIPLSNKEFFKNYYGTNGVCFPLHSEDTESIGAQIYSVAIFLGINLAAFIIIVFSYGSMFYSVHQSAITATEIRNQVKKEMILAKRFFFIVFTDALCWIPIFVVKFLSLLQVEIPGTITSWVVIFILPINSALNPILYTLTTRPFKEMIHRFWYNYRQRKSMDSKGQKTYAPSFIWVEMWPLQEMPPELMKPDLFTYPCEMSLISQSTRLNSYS
gsp agonist = activates gsp, the McCune-Albright syndrome mutation; gsp mutant cells, cAMP HTRF, 30 min; 340,000 compounds, 0.13% hits; AID 624287; Potency, µM (top dose mostly 76.9 µM), for the others: at the top dose activation (cAMP increase), actives largely listed as activators; active means well fitted activation curve with a large enough effect; inconclusive means small, poorly fitted or top-dose-only effect, or another doubt; inactive means no such curve, though single readings can be large or run the other way; cell line not stated here;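 further: phosphodiesterase inhibitor Ro 20-1724 added with compounds to block cAMP breakdown; potency means the concentration at half of the fitted maximal effect; nearly all actives have a fitted effect of over 60% in size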
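Cells stably selected in G418 were plated at 2000/well, grown 16-24 hr, then given compounds in DMSO with the PDE inhibitor […] (300 uM solution added) for 30 min at 37C; cAMP was read by HTRF.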
ClpP mod = qHTS Assay for Activators of ClpP; 340,000 compounds, 1.9% hits; ATP-dependent Clp protease proteolytic subunit (Bacillus subtilis (strain 168)), P80244; AID 651965, 2013; purified B. subtilis ClpP, FRET peptide cleavage, 20 min; Potency, µM (series often up to 57.5 µM), for the others: top-dose activity change, negative = active; active means well fitted falling curve with a large enough effect; inconclusive means small, poorly fitted or top-dose-only effect; inactive means no such curve, though single readings can be large or run the other way; further: potency means the concentration at half of the fitted maximal effect; the source files actives as falling curves though it sought activators and does not explain the sign; nearly all actives have a fitted effect of over 65% in size
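FRET quenching reversal measured ClpP activation: 10 microg/mL B. subtilis ClpP at pH 8 with the FRET-FV decapeptide, read at 430 nm after 320 nm excitation. The 20-min minus 0-min signal was scaled between DMSO/no-enzyme wells and ADEP (5.8 microM final).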
pAkt inh = blocks phosphorylation of Akt. Neuro2A IGF-stimulated pAkt S473 HTRF, 20 min; hits give low values. activity change, % for hits at 50 µM. 360,000 compounds, 0.32% hits. AID 651550; in the data active means activity change below about -80%; inconclusive means mostly about -51% to -80%; further: on the % scale 0 is the no-effect control and ±100 the full control effect
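Neuro2A cells (4,500/well, DMEM with 0.5% FBS) were treated with compound at a single 50 µM final concentration, stimulated with 6 nM IGF for 20 min at 37 °C, and lysed. Phospho-Akt Ser473 was read by HTRF as 665/615 ratio ×10^4.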
gsp antag = antagonists of gsp mutant (McCune-Albright syndrome) | gsp-mutant cells, cAMP HTRF, 30 min | Potency, µM (series often up to 76.9 µM), for the others: at the highest dose activity change, negative = inhibition, actives largely listed as inhibitors | 340,000 compounds, 0.4% hits; calls by dose curve; cell line not stated here;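 further: intracellular cAMP measured with PDE inhibitor Ro 20-1724 present during compound exposure; potency means the concentration at half of the fitted maximal effect; on the % scale 0 is the no-effect control and ±100 the full control effect; nearly all actives have a fitted effect of over 65% in size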
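Cells, 2000/well, grown 16–24 h in DMEM 10% FBS with 0.5 mg/ml G418, then compounds plus […] (300 uM addition stock), 30 min at 37C. cAMP read by HTRF (cAMP-d2 and anti-cAMP antibody-K in lysis buffer) after 30 min RT.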
RXFP1 ag = activates the human relaxin receptor RXFP1; Q9HBX9; HEK293T-RXFP1 cAMP TR-FRET, 30 min; response scale: percent of porcine relaxin response, buffer zero; Potency, µM (highest dose often 57.5 µM), for the others: at the highest dose activation, actives largely listed as activators; 370,000 compounds, 0.3% hits; AID 2676; active means well fitted activation curve with a large enough effect; inconclusive means small, poorly fitted or top-dose-only effect; further: potency means the concentration at half of the fitted maximal effect; on the % scale 0 is the no-effect control and ±100 the full control effect; nearly all actives have a fitted effect of over 60% in size
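Agonist response is measured as cAMP accumulation in an RXFP1-transfected HEK293T line under PDE4 inhibition. Values are scaled between buffer-only and 29 nM porcine relaxin, and EC50s come from standard Hill equation fits.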
The depositor's hits bear a star; i = inactive; ? = inconclusive; . = not tested or not shown; [ ] = another dose, or the depositor's remark.

SMILES	RXFP1 antag	gsp agonist	ClpP mod	pAkt inh	gsp antag	RXFP1 ag
CC(=O)N1C[C@H]2CON(C)[C@H]2C[C@H]1c1ccccc1Br	.	.	1%	i	0%	.
CC(=O)c1ccc(N(CC(=O)NCCc2ccccc2)C(=O)c2csnn2)cc1	-3	-12%[15.4 µM]	.	i	1%	1%
COc1cc(CO)cc(-c2cc(CO)cc(OC)c2OC)c1OC	-9	0%	0%	-107%*	-3%	-1%
C=CCn1c(-c2cccc(Cl)c2)n[nH]c1=S	-7	?	-15%	-109%*	8%	17%
Cc1c(C(=O)Nc2cccc(C(F)(F)F)c2)sc2nc3n(c(=O)c12)CCC3	-24	.	0%	.	.	1%
CCCCC1OC2(C)OC(=N)C1(C#N)C(C#N)(C#N)C2c1ccccc1 (stereo not given)	4	-34%	32µM*	i	-8%	0%
CCOc1ccc2[nH]c3c(N4CCC5(CC4)OCCO5)ncnc3c2c1	-9	9%[15.4 µM]	32µM*	i	-10%	24%
CCc1ccc(OCC(=O)NC2CC(C)(C)NC(C)(C)C2)cc1	-4	21%	.	i	6%	3%
Cc1cc(C)c(C(=O)CC2(O)C(=O)Nc3ccccc32)cc1C (stereo not given)	-6	4%	3%	-116%*	5%	0%
Cc1ccc2[nH]c3c(=O)n(CCCN4CCOCC4)cnc3c2c1	-3	-27%	14µM*	i	8%	0%
Cc1ccnc(Nc2ccc(CCO)cc2)n1	.	.	0%	i	.	.
CCCCCC(=O)N/N=C/c1ccc(N(C)C)cc1	7	?	28µM*	i	-13%	0%
Cc1cccc(NC(=O)CSc2nnc3c4ccccc4n(C)c3n2)c1	.	.	0%	.	.	?
CCN(CC)C(=O)Cn1cc(SCC(=O)Nc2cccc(F)c2)c2ccccc21	0	.	-7%	.	.	-1%
Cc1cccc(-n2c(-c3cccc([N+](=O)[O-])c3)nc3nc4ccccc4nc32)c1	.	.	.	.	.	3%
Cc1ccc2c(c1)-c1cc(C)nn1C(c1sccc1C)N2 (stereo not given)	-3	2%	16µM*	i	-9%	2%
CCCc1cc(=O)[nH]c(SCC(N)=O)n1	-1	-1%	0%	-125%*	3%	0%
Cc1cc2cc(C)c(NCCNC(=O)c3ccccc3)nc2cc1C	-5	-56%	-24%	i	-2%	1%
COc1ccc(-c2ccc([C@H]3[C@H]4C=CC[C@@H](C)[C@@H]4C(=O)N3Cc3ccccc3)c(F)c2)cc1OC	.	.	3%	i	-12%	3%
COc1ccc2[nH]c(=O)c(CN(CCc3ccccc3)C(C)=O)cc2c1	0	3%	28µM*	i	11%	3%
CCOc1cc(C2Nc3ccccc3C(=O)N2c2ccccc2)c(Br)cc1OCC(=O)O (stereo not given)	21	-4%	?	i	7%	14%
CCOc1ccccc1NC(=O)Cn1c(=O)n(Cc2cccs2)c(=O)c2cccnc21	.	.	-10%	.	.	11%
Cc1ccccc1Oc1nnc(-c2cccs2)c2ccccc12	?	8%[15.4 µM]	.	i	25µM*	2%
CN1C(=O)C(C)(C)c2cc(S(=O)(=O)N3CCN(c4ccc(F)cc4)CC3)ccc21	-60*	23%	0%	i	-13%	-4%
Cc1cccc(N2CCN(C(=O)CCS(=O)(=O)c3ccc4c(c3)NC(=O)CO4)CC2)c1C	3	-21%	0%	i	32µM*	-1%
COc1ccc(NC(=O)c2c(NCc3cccs3)sc3c2CCCCC3)cc1	-24	.	-4%	.	.	0%

Assay outcomes: PubChem BioAssay, National Center for Advancing Translational Sciences (NCATS)
